In all, about 5,500 compounds went through this assay and about 2,000 (36%) were called active. Roughly 18% stayed inconclusive and do not appear here. Rule as the data show it: active = normalized growth mostly below about 0.91 (no sharp cut-off); inconclusive = no clear call, values can overlap the other calls; inactive = mostly above about 0.92. Some of the results follow.
Test: chemical genetic growth profiling, strain panel (AID 1159580);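 also: tested at 20 µM; growth read once vehicle control cultures reached saturation at 30 °C; 1 = growth at the plate median or of vehicle wells; lower values mean less growth of the strain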
Conditions: growth OD

Measured: normalized growth

NCCc1cccc(O)c1
inactive: S. cerevisiae deletion strains, locus YAL013W, strain DEP1, stronger effect = lower value 1.01 | S. cerevisiae deletion strains, locus YBR021W, strain FUR4, stronger effect = lower value 0.972 | S. cerevisiae deletion strains, locus YBR229C, strain ROT2, stronger effect = lower value 0.983 | S. cerevisiae deletion strains, locus YCL029C, strain bik1, stronger effect = lower value 0.981 | S. cerevisiae deletion strains, locus YDL035C, strain GPR1, stronger effect = lower value 1.01 | S. cerevisiae deletion strains, locus YDL074C, strain BRE1, stronger effect = lower value 1.01 | S. cerevisiae deletion strains, locus YDL101C, strain DUN1, stronger effect = lower value 0.985 | S. cerevisiae deletion strains, locus YDL134C, strain PPH21, stronger effect = lower value 0.984 | S. cerevisiae deletion strains, locus YDL185W, strain tfp1, stronger effect = lower value 0.989 | S. cerevisiae deletion strains, locus YDL192W, strain arf1, stronger effect = lower value 0.979 | S. cerevisiae deletion strains, locus YDR101C, strain arx1, stronger effect = lower value 0.985 | S. cerevisiae deletion strains, locus YDR150W, strain NUM1, stronger effect = lower value 1 | S. cerevisiae deletion strains, locus YDR162C, strain NBP2, stronger effect = lower value 0.996 | S. cerevisiae deletion strains, locus YDR318W, strain mcm21, stronger effect = lower value 0.983 | S. cerevisiae deletion strains, locus YDR388W, stronger effect = lower value 0.981 | S. cerevisiae deletion strains, locus YDR502C, strain sam2, stronger effect = lower value 0.992 | S. cerevisiae deletion strains, locus YEL061C, strain CIN8, stronger effect = lower value 0.994 | S. cerevisiae deletion strains, locus YER110C, stronger effect = lower value 0.985 | S. cerevisiae deletion strains, locus YER155C, strain BEM2, stronger effect = lower value 0.951 | S. cerevisiae deletion strains, locus YER167W, strain BCK2, stronger effect = lower value 0.982 | S. cerevisiae deletion strains, locus YGL078C, strain dbp3, stronger effect = lower value 0.989 | S. cerevisiae deletion strains, locus YGL086W, strain mad1, stronger effect = lower value 0.976 | S. cerevisiae deletion strains, locus YGL248W, strain PDE1, stronger effect = lower value 0.982 | S. cerevisiae deletion strains, locus YGR078C, strain PAC10, stronger effect = lower value 1 | S. cerevisiae deletion strains, locus YGR135W, strain pre9, stronger effect = lower value 0.982 | S. cerevisiae deletion strains, locus YGR229C, strain SMI1, stronger effect = lower value 1.05 | S. cerevisiae deletion strains, locus YGR252W, strain gcn5, stronger effect = lower value 0.952 | S. cerevisiae deletion strains, locus YHR030C, strain SLT2, stronger effect = lower value 0.994 | S. cerevisiae deletion strains, locus YHR079C, strain IRE1 (second series), stronger effect = lower value 0.986 | S. cerevisiae deletion strains, locus YHR094C, strain hxt1, stronger effect = lower value 0.992 | S. cerevisiae deletion strains, locus YHR129C, strain ARP1, stronger effect = lower value 0.987 | S. cerevisiae deletion strains, locus YHR200W, strain rpn10, stronger effect = lower value 0.974 | S. cerevisiae deletion strains, locus YIL066C, strain RNR3, stronger effect = lower value 0.996 | S. cerevisiae deletion strains, locus YIL073C, strain SPO22, stronger effect = lower value 0.946 | S. cerevisiae deletion strains, locus YIL125W, strain kgd1, stronger effect = lower value 0.984 | S. cerevisiae deletion strains, locus YIR030C, strain dcg1, stronger effect = lower value 0.991 | S. cerevisiae deletion strains, locus YJL095W, strain BCK1, stronger effect = lower value 1 | S. cerevisiae deletion strains, locus YJL134W, strain LCB3, stronger effect = lower value 0.992 | S. cerevisiae deletion strains, locus YJL168C, strain set2, stronger effect = lower value 0.987 | S. cerevisiae deletion strains, locus YJL187C, strain SWE1 (second series), stronger effect = lower value 0.991 | S. cerevisiae deletion strains, locus YJR043C, strain POL32, stronger effect = lower value 0.979 | S. cerevisiae deletion strains, locus YJR075W, strain HOC1, stronger effect = lower value 0.998 | S. cerevisiae deletion strains, locus YKL009W, strain mrt4, stronger effect = lower value 0.965 | S. cerevisiae deletion strains, locus YKL068W, stronger effect = lower value 0.992 | S. cerevisiae deletion strains, locus YKL085W, strain MDH1 (second series), stronger effect = lower value 0.987 | S. cerevisiae deletion strains, locus YKL085W, strain MDH1, stronger effect = lower value 0.987 | S. cerevisiae deletion strains, locus YKL190W, strain CNB1, stronger effect = lower value 0.997 | S. cerevisiae deletion strains, locus YKR001C, strain vps1, stronger effect = lower value 0.976 | S. cerevisiae deletion strains, locus YLR039C, strain RIC1, stronger effect = lower value 0.972 | S. cerevisiae deletion strains, locus YLR058C, strain SHM2, stronger effect = lower value 0.992 | S. cerevisiae deletion strains, locus YLR102C, strain apc9, stronger effect = lower value 0.99 | S. cerevisiae deletion strains, locus YLR262C, strain YPT6, stronger effect = lower value 0.997 | S. cerevisiae deletion strains, locus YLR268W, strain sec22, stronger effect = lower value 0.989 | S. cerevisiae deletion strains, locus YLR330W, strain CHS5, stronger effect = lower value 0.99 | S. cerevisiae deletion strains, locus YLR342W, strain FKS1 (second series), stronger effect = lower value 0.963 | S. cerevisiae deletion strains, locus YLR371W, strain rom2, stronger effect = lower value 0.991 | S. cerevisiae deletion strains, locus YLR418C, strain cdc73, stronger effect = lower value 0.985 | S. cerevisiae deletion strains, locus YML016C, strain PPZ1, stronger effect = lower value 0.985 | S. cerevisiae deletion strains, locus YML032C, strain rad52, stronger effect = lower value 0.978 | S. cerevisiae deletion strains, locus YML124C, strain tub3, stronger effect = lower value 0.989 | S. cerevisiae deletion strains, locus YMR078C, strain ctf18, stronger effect = lower value 0.983 | S. cerevisiae deletion strains, locus YMR223W, strain ubp8, stronger effect = lower value 0.979 | S. cerevisiae deletion strains, locus YMR263W, strain SAP30, stronger effect = lower value 1 | S. cerevisiae deletion strains, locus YMR307W, strain GAS1, stronger effect = lower value 0.991 | S. cerevisiae deletion strains, locus YNL067W, strain RPL9B, stronger effect = lower value 1.01 | S. cerevisiae deletion strains, locus YNL128W, strain TEP1, stronger effect = lower value 1.03 | S. cerevisiae deletion strains, locus YNL153C, strain GIM3, stronger effect = lower value 0.996 | S. cerevisiae deletion strains, locus YNL233W, strain BNI4, stronger effect = lower value 0.989 | S. cerevisiae deletion strains, locus YNL250W, strain rad50, stronger effect = lower value 0.984 | S. cerevisiae deletion strains, locus YNL271C, strain bni1, stronger effect = lower value 0.991 | S. cerevisiae deletion strains, locus YNL298W, strain CLA4, stronger effect = lower value 0.98 | S. cerevisiae deletion strains, locus YNL307C, strain MCK1, stronger effect = lower value 0.981 | S. cerevisiae deletion strains, locus YNL322C, strain KRE1, stronger effect = lower value 0.998 | S. cerevisiae deletion strains, locus YNR052C, strain pop2, stronger effect = lower value 0.987 | S. cerevisiae deletion strains, locus YOL006C, strain TOP1, stronger effect = lower value 0.986 | S. cerevisiae deletion strains, locus YOL012C, strain htz1 0.834 | S. cerevisiae deletion strains, locus YOL147C, strain pex11, stronger effect = lower value 0.986 | S. cerevisiae deletion strains, locus YOR061W, strain CKA2, stronger effect = lower value 0.991 | S. cerevisiae deletion strains, locus YOR069W, strain VPS5, stronger effect = lower value 0.988 | S. cerevisiae deletion strains, locus YOR136W, strain idh2, stronger effect = lower value 0.975 | S. cerevisiae deletion strains, locus YOR144C, strain elg1, stronger effect = lower value 0.986 | S. cerevisiae deletion strains, locus YOR184W, strain ser1, stronger effect = lower value 0.965 | S. cerevisiae deletion strains, locus YOR316C, strain cot1, stronger effect = lower value 0.989 | S. cerevisiae deletion strains, locus YPL055C, strain LGE1, stronger effect = lower value 1.04 | S. cerevisiae deletion strains, locus YPL241C, strain CIN2, stronger effect = lower value 1 | S. cerevisiae deletion strains, locus YPR119W, strain clb2, stronger effect = lower value 0.992 | S. cerevisiae deletion strains, locus YPR141C, strain kar3, stronger effect = lower value 0.988 | S. cerevisiae deletion strains, locus YPR163C, strain tif3, stronger effect = lower value 0.984 | S. cerevisiae deletion strains, locus YPR167C, strain met16, stronger effect = lower value 0.981 | S. cerevisiae deletion strains, strain wtn01, stronger effect = lower value 0.987 | S. cerevisiae strains, strain wild type, stronger effect = lower value 1.02

Source: PubChem BioAssay AID1159580 (chemical genetic matrix, 2015)
